High-throughput results as filed in PubChem BioAssay.
Sampled rows, rich in hits. Any-hit rate of the full collection: about 2.1%.
aSyn yeast inh: alpha-synuclein toxicity inhibition in yeast | Yeast expressing alpha-synuclein, growth rescue, BacTiter-Glo, 24 h | hit rate 0.14% among 370,000 | Potency, µM (doses to about 46.1 µM), inactives show top-dose growth rescue (activation), usual class: activators; also: % of control where 0% means no effect; nearly all actives have a fitted effect of over 65% in size
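Galactose-induced alpha-syn yeast (OD600=0.02, raffinose-pregrown) + pinned cpd, 24 hr, 30 deg C; growth by BacTiter-Glo luminescence. Growth restoration scores as activation.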
TDP43 rescue: rescues yeast growth from TDP-43 toxicity | TDP-43 expressing yeast growth rescue, BacTiter-Glo, 24 h | Potency, µM (titrated, usually from 46.1 µM), for inactives: top-dose growth rescue (activation), hits mostly activators | AID 652104 | hit rate 1.8% among 410,000; also: % of control where 0% means no effect; nearly all actives have a fitted effect of over 50% in size
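Readout is BacTiter-Glo luminescence of cell growth, so inhibitors register as activators. TDP-43-expressing yeast at OD600=0.02 in galactose medium, after raffinose pregrowth to mid-log, were incubated with compound for 24 hr at 30 deg C.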
Abeta yeast res: restores growth of yeast expressing A-beta42 peptide | yeast expressing A-beta42, growth rescue, OD600, 48 h; response scale: 0% DMSO, 100% iron-clioquinol control | Potency, µM (top dose mostly 46.1 µM), usual class: activators | hit rate 0.063% among 410,000 | AID 1347071; also: nearly all actives have a fitted effect of over 55% in size
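Growth rescue measured by 600 nm absorbance after 48 h yeast culture at 30 C with compound. Values normalized between DMSO and an equimolar ferric chloride plus clioquinol control.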
FUS yeast rescue: FUS proteinopathy suppression in yeast; Potency, µM (titrated, usually from 76.6 µM), hits mostly activators; AID 1347120; hit rate 0.24% among 390,000; S. cerevisiae FUS-expressing, growth rescue, OD600, 24 h;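 also: plate controls were DMSO vehicle for no effect and reference control for full effect; nearly all actives have a fitted effect of over 55% in size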
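Yeast expressing FUS under galactose induction, OD 0.005 in 2% galactose medium; compounds in a dilution series, 24 h at 30C. Growth rescue by absorbance at 600 nm; CP55940 positive control, DMSO negative.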
Active calls of the source: *; i = inactive; ? = inconclusive; nt = no result shown; ! = not active in a repeat; [ ] = another dose, or the depositor's remark. Calls follow the shape of the dose curve; as a rule, active = well fitted curve in the direction sought with a large enough effect; inconclusive = small, poorly fitted or top-dose-only effect, or another doubt; inactive = no such curve, though single readings can be large; an effect the other way counts as inactive or inconclusive. Potency is read from the fitted curve at half-maximal effect.

SMILES	aSyn yeast inh	TDP43 rescue	Abeta yeast res	FUS yeast rescue
CCOC(=O)Cc1csc(NC(=O)COc2ccc(C)cc2)n1	-10%	11µM*	?	i
Cn1c(/C=C/c2ccc(Cl)cc2)c([N+](=O)[O-])c(=O)n(C)c1=O	6%	18µM*	i	i
O=[N+]([O-])c1ccc(-c2nc(Cl)c3c(n2)CCCC3)o1	-6%	7.1µM*	i	i
COC(=O)[C@@]12C[C@@H](CC(=O)NCc3cccc4ccccc34)C(=O)N(Cc3ccc4c(c3)OCO4)C1=CCC(C)(C)C2	16%	-15%	i	6.3µM*
N#C/C(=C/c1ccc(N2CCCCC2)cc1)c1cccc(F)c1	-3%	20%	i	i
Cc1cc(/C=C/C(=O)O)c(C)n1-c1ccc(Cl)cc1	10µM*	?	i	i
Cc1ccccc1NS(=O)(=O)c1ccc(C(=O)N2CCCC2)cc1	-2%	1%	i	nt
COc1ccc(C(=O)NC(=S)Nc2ccc(CN3CCOCC3)cc2)cc1Br	1%	17%	i	i
N#CC(C#N)=Cc1c[nH]c(=O)c(C#N)c1Nc1ccccc1	-5%	-20%	i	i
Cc1onc(C(=O)Nc2cccc(C(F)(F)F)c2)c1[N+](=O)[O-]	-13%	13µM*	i	i
CC1(C)C2CCC1(C)C(NC(=O)COC(=O)c1ccc(S(C)(=O)=O)c([N+](=O)[O-])c1)C2 (stereo not drawn)	2%	nt	nt	nt
COc1ccc(Nc2cc(Cl)nc(N)n2)cc1OC	4%	6%	i	i
COc1ccc(CC(=O)Nc2ccc3nc(Nc4cccc(Cl)c4)cc(C)c3c2)cc1	nt	?	i	?
Cc1ccc(Cl)c2sc(NC(=O)C3=COCCO3)nc12	-7%	11µM*	i	i
CCCCSc1nnc2c(n1)OC(c1ccc(Br)s1)Nc1ccccc1-2 (stereo not drawn)	nt	1%	i	i
O=C(O)c1cccc(-c2ccc3c(c2)OCO3)c1	17%	13µM*	i	i
C=Cc1ccc(CC2(C)C(=O)Nc3ccc(-c4cccnc4)cc32)cc1 (stereo not drawn)	3%	-13%	i	i
COc1ccccc1Cc1c(-c2ccc(C)cc2)nc2ccc(Br)cn12	-2%	3%	i	i
C=CCNc1ncnc2c1ncn2[C@H]1CN(Cc2ccc(-c3ccccc3)cc2)C[C@@H](CO)O1	2%	24%	i	i
COc1ccc(OCC(O)COc2ccc(C(=O)O)cc2)cc1 (stereo not drawn)	nt	nt	i	i
CN(Cc1nc2ccccc2c(=O)[nH]1)C(=O)c1ccccc1OCc1ccc(Cl)cc1	13%	20µM*	i	i
Cc1cc(C)nc(SCc2nnc(SCc3ccccc3Cl)o2)n1	18%	16µM*	i	i
COC(=O)c1cc(C(C)c2ccccc2O)n2ccccc12 (stereo not drawn)	nt	nt	nt	i
Cc1cc(C)nc(Nc2ccc(C)c([N+](=O)[O-])c2)n1	1%	20µM*	i	i
Cc1ccccc1NC1=C(Cl)C(=O)OC1OC(=O)c1ccccc1C (stereo not drawn)	6%	20µM*	i	i
SMILES	aSyn yeast inh	TDP43 rescue	Abeta yeast res	FUS yeast rescue
Cc1oc(-c2ccccc2Cl)nc1Cn1c(SCc2cccc(F)c2)nc2cccnc21	nt	18µM*	?	35µM*
Cc1ccccc1CN1C(=O)c2ccccc2Sc2ccc(C(=O)NC(C)c3ccccc3)cc21 (stereo not drawn)	nt	9%	i	i
CCOC(=O)[C@]12CCCC=C1N(CCC1=CCCCC1)C(=O)[C@H](CC(=O)NCCC(C)C)C2	-18%	25µM*	i	i
CCOc1ccc2nc(SCC(=O)NNC(=O)c3ccco3)c(C)cc2c1	2%	-13%	i	i
OC(c1cccc(Cl)c1)c1nc(-c2cc3ccccc3o2)cs1 (stereo not drawn)	-44%	35µM*	i	i
COc1cccc(CNC(=O)c2cc(-c3ccc(Cl)cc3)n[nH]2)c1	nt	0%	i	i
O=C(c1cc2cc(F)ccc2[nH]1)N1CCCC(Nc2ccc(F)cc2)C1 (stereo not drawn)	3%	18µM*	i	i
Cc1ccccc1NC(=O)c1ccc(F)c(S(=O)(=O)N2CCN(c3ccccn3)CC2)c1	-13%	0%	i	i
CC(=O)/C(=C/c1ccccc1)C(=O)Nc1ccccc1C	?	2.5µM*	i	i
CC(=O)c1ccc(N2CCN(C(=O)Nc3ccc(C(C)C)cc3)CC2)cc1	-23%	18µM*!	i	i
OC(c1cccnc1)c1nc(-c2ccc3c(c2)OCO3)cs1 (stereo not drawn)	3%	14%	i	i
COc1ccc(OCCCC(=O)ON=C(N)c2ccccc2Cl)cc1	4%[1.84 µM]	10µM*	i	i
O=C(Nc1cccc(Cl)c1)C1CCCN(c2nn3cc(-c4ccc(F)cc4)nc3s2)C1 (stereo not drawn)	nt	?	i	i
O=C(CCCN1C(=O)c2ccccc2C1=O)NCCc1ccc(OC(F)F)cc1	-9%	13µM*	?	i
Cc1ccccc1C(=O)Nc1sc2c(c1C(=O)N1CCC(C)CC1)CCC(C)C2 (stereo not drawn)	nt	27%	i	i
Cc1ccc(C(=O)Oc2oc(-c3ccco3)nc2C=Nc2ccc(Cl)cc2)cc1	2%	6.3µM*	i	nt
CC1CCCCN1C(=O)CSc1c2c(nc3cc(Cl)ccc13)CCCC2 (stereo not drawn)	nt	3%	i	i
COc1ccc(NC(=O)c2cc3ccccc3o2)cc1	-8%	-2%	i	i
CCc1cccc(NC(=O)CCNS(=O)(=O)c2ccc3c(c2)oc(=O)n3C)c1	6%	3%	i	i
COc1ccc(S(=O)(=O)n2oc(=O)cc2-c2ccccc2)cc1OC	?	14µM*	i	i
O=C(Nc1ccccc1)N1CCN(c2ccccc2)CC1	-2%	8.9µM*	i	i
COc1ccc(-c2nnc(SC(C)C(=O)O)o2)cc1 (stereo not drawn)	3%	2%	i	i
COc1ccc(OC)c(NC(=O)CSc2ccc(-c3ccco3)nn2)c1	-7%	20µM*	i	i
O=C(CSc1nnnn1-c1ccccc1)NC1CCCc2ccccc21 (stereo not drawn)	6%	11µM*	?	i
Fc1cccc(F)c1CSc1nc2ccccc2[nH]1	-7%	13µM*	i	i
SMILES	aSyn yeast inh	TDP43 rescue	Abeta yeast res	FUS yeast rescue
O=C(CCn1c(=O)sc2ccccc21)Nc1nc2ccccc2s1	12%	28µM*	i	i
Cc1cccc(N2CCN(S(=O)(=O)c3ccc(-c4cc(C(F)(F)F)on4)s3)CC2)c1C	nt	13%	i	i
CC1(c2cccc(Br)c2)NC(=O)N(CC(=O)Nc2ccc(F)cc2)C1=O (stereo not drawn)	2%	-8%	i	i
Cc1cccc(-c2nnc(NC(=O)c3ccc(Cl)cc3)o2)c1	7.1µM*	?	?	i
O=C(c1cnc(Cl)c(Cl)c1)N1CCC(Cc2ccccc2)CC1	10%	13µM*	i	i
NC(=S)N=Nc1ccc(O)cc1	-15%	13µM*	i	nt
Clc1ccc2c(c1)c1ccccc1n2CN1CCOCC1	-5%	?	i	i
